Data from PubChem BioAssay AID371 (SRMLSC, 2006).
In all, about 3,300 compounds went through this assay and about 280 (8.5%) were called active. For the sample, actives were picked, then their nearest neighbours and some compounds at random. Values without a mark were called inactive.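 The calls were made as follows: active = mean growth inhibition over the two runs of 50% or more; inactive = mean growth inhibition under 50%.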

experiment: A549 NSCLC cell proliferation inhibitors – ATP luminescence, human non-small cell lung line, primary screen (AID 371); conditions: at 10 µM, stronger effect = higher value;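 also: compound exposure lasted 72 h before the ATP read; 0% = untreated cell signal and 100% = no luminescence left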

SMILES | growth inhibition
O=c1c(-c2ccc3c(c2)OCCO3)c(C(F)(F)F)oc2cc(O)cc(O)c12 | 71.1% (active)
CC(C)C(=O)N1CCN(c2nc(-c3ccccc3)c3c(c2C#N)CC(C)(C)OC3)CC1 | 34.1%
CCOC(=O)c1[nH]c2ccc(OC)cc2c1NC(=O)CCN1CCCC(C)C1 (stereo unspecified) | 6.76%
CCOC(=O)c1cc2c(=O)n3cccc(C)c3nc2n(Cc2cccnc2)c1=N | 1.61%
CC(O)CNc1nc2c(c(=O)n(C)c(=O)n2C)n1Cc1cccc(C(F)(F)F)c1 (stereo unspecified) | 22.2%
Cc1ccc2[nH]c3c(N4CCN(Cc5ccc6c(c5)OCO6)CC4)ncnc3c2c1 | 83.9% (active)
COc1ccccc1N(Cc1cc2cccc(C)c2[nH]c1=O)C(=O)C(C)C | 12.1%
CN(C)CCN(Cc1ccccc1)c1ccccn1 | 0.66%
COc1ccc(C2C=C(c3ccc(C)cc3)Nc3ncnn32)cc1 (stereo unspecified) | 30.1%
N#C/C(C(=O)NCc1ccco1)=C1/SC(Cc2ccc(Cl)cc2)C(=O)N1c1ccccc1 (stereo unspecified) | 5.74%
Cc1cccc(C)c1OCC(=O)Nc1cccc(-c2nnc(-c3ccccc3)o2)c1 | 53% (active)
COc1ccc(Cn2c(=O)c3c(nc(NCCO)n3C)n(C)c2=O)cc1 | 3.12%
COc1cccc(C(=O)N2CCN(Cc3ccccn3)CC2)c1OC | -2.78%
C=CCc1cccc(/C=N/n2cnnc2)c1O | 2.3%
COC(=O)c1ccc(N2C(=O)CC(N3CCN(C(=O)c4ccco4)CC3)C2=O)cc1 (stereo unspecified) | -5.76%
COCCCn1c2nc3ccccc3nc2c2c(=O)n(CC3CCCO3)cnc21 (stereo unspecified) | 3.37%
CC(C)c1nc2sc3c(c2c(=O)o1)CCCC3 | 0.69%
COc1cc(=O)[nH]c(=O)n1CC(=O)c1ccccc1 | -1.03%
CC(NC(=O)Nc1ncccn1)(C(F)(F)F)C(F)(F)F | 0.51%
Clc1ccc(Cn2c(CN3CCCC3)nc3ccccc32)cc1 | 29.6%
CCCCC1CC1C(=O)Nc1ccc(OC)c(OC)c1 (stereo unspecified) | 11%
COC(=O)/C=c1/s/c(=C(/C#N)C(=O)N2CCCCC2)n(-c2ccccc2)c1=O | -4.39%
CC1CCc2cc(F)cc3c(O)c(C(=O)Nc4cnccn4)c(=O)n1c23 (stereo unspecified) | 26.4%
Cc1c(CCC#N)c(N2CCCCC2)n2c(nc3ccccc32)c1C#N | 4.5%

SMILES | growth inhibition
CCOc1ccc(C2/C(=C(/O)c3ccc(OC)cc3)C(=O)C(=O)N2c2cc(C)on2)cc1OC (stereo unspecified) | -9.53%
CN(Cc1ccccc1)c1ncnc2ccc(Br)cc12 | 55.5% (active)
CN1CCc2c(C#N)c(N3CCCCC3)nc(N3CCOCC3)c2C1 | 3.07%
CCC(=O)c1ccc(O)cc1 | 4.76%
COc1cc(C2C(C(C)=O)=C(O)C(=O)N2c2ccc(Br)cn2)ccc1O (stereo unspecified) | 3.52%
CCCOc1ccc2nc(NC(=O)OC)[nH]c2c1 | 48.4%
O=C(NCc1ccco1)c1ccc(=O)[nH]n1 | -4.07%
Nc1nc(F)nc2c1ncn2[C@@H]1O[C@H](CO)[C@@H](O)[C@@H]1O | 73.1% (active)
COc1ccccc1-c1nnc2sc(COc3ccccc3)nn12 | 22%
CCC(C)n1ncn(-c2ccc(N3CCN(c4ccc(OCC5COC(Cn6cncn6)(c6ccc(Cl)cc6Cl)O5)cc4)CC3)cc2)c1=O (stereo unspecified) | 50.3% (active)
O=c1cc(-c2ccco2)nc(-c2cccs2)o1 | 15%
N#C/C(=C\c1ccc(O)c(O)c1)C(=O)NCCCc1ccccc1 | 64.3% (active)
O=C(Nc1ccc2c(c1)OCCO2)c1ccc(Br)o1 | 19.2%
CCCCCCCCNC(C)C(O)c1ccc(SC(C)C)cc1 (stereo unspecified) | 92.4% (active)
COc1ccc2c(c1)[nH]c1c(=O)n(CCN(C)C)cnc12 | 4.43%
CCc1nnc(NC(=O)CSc2nc(C)c3c(c2C#N)CCCC3)s1 | 47.6%
Cc1ccc(C(=O)NCC(C)(C)O)cc1 | 4.92%
CCOC(=O)CSc1nc(C)c(C(C)=O)cc1C#N | 7.6%
CCOC(=O)C(C)Oc1nc(Oc2ccccc2)nc(N(C)C)n1 (stereo unspecified) | 6.36%
CSc1nc(N)nc(SCC(=O)C23CC4CC(CC(C4)C2)C3)c1C#N | 74.9% (active)
c1ccc2c(NCC3CCCO3)nc(-c3ccncc3)nc2c1 (stereo unspecified) | 13.1%
O=C(NCCCn1ccnc1)C(Cc1ccccc1)N1C(=O)c2ccccc2C1=O (stereo unspecified) | 2.6%
N#Cc1nc(-c2cccs2)oc1NCc1ccccc1 | 37.1%
CCN(CC)CCCN1C(=O)C(=O)/C(=C(/O)c2ccccc2)C1c1cc(OC)ccc1OC (stereo unspecified) | 6.35%

SMILES | growth inhibition
O=C(O)/C=C/c1ccc(O)c(O)c1 | -1.3%
CCCCc1nc(NCCN2CCOCC2)c(C#N)c2c1COC(C)(C)C2 | 1.05%
O=c1[nH]c(CN2CCCCC2)nc2c1C1(CCCCC1)Cc1ccccc1-2 | -4.24%
CN(C=C1C(=O)CC(C)(C)CC1=O)CCN1CCNCC1 | 3.03%
CCOC(=O)c1c(CN2CCCCC2)oc2ccc(OC)cc12 | 5.15%
CC1(C)CC(=O)C(C=NCCN2CCN(C(=O)C34CC5CC(CC(C5)C3)C4)CC2)=C(O)C1 | 3.05%
OCCN1CCN(CCCN2c3ccccc3Sc3ccc(Cl)cc32)CC1 | 90.6% (active)
Cc1cccc2c1NC(C)CC2C (stereo unspecified) | 0.83%
CC(C)CC(=O)Nc1ccccc1N1CCCC1 | 3.4%
COc1ccc(OC)c(C2C(C(=O)c3ccco3)=C(O)C(=O)N2CCCN2CCOCC2)c1 (stereo unspecified) | 4.05%
CCN(CC)c1nc(N2CCOCC2)c(C#N)c2c1CN(C)CC2 | 11.1%
Nc1cccc(C(=O)O)c1 | 4.57%
O=C(c1cccc(Cl)c1)N1CCN(C(=O)c2ccccc2F)CC1 | 0.26%
COCCNc1nc2c(c(=O)n(Cc3ccc(OC)cc3)c(=O)n2C)n1C | 12.2%
COC(=O)Nc1nc2ccc(C(=O)c3ccccc3)cc2[nH]1 | 55.8% (active)
CCOc1cccc(-c2nnc3sc(C4CCCCC4)nn23)c1 | 79% (active)
N#CCCn1cnc2c(=S)nc[nH]c21 | 5.6%
O=C(O)CCN(CCC(=O)O)c1nnc(SCc2ccccc2)s1 | -4.61%
N#Cc1ccc(-c2ccc(OCC(O)Cn3nnc4ccccc43)cc2)cc1 (stereo unspecified) | 57.7% (active)
Cc1ccc2[nH]c3c(c2c1)CN(C(=O)CN1CC(C)OC(C)C1)CC3 (stereo unspecified) | 3.04%
Oc1ccc(Br)cc1CNn1cnnc1 | 3.94%
COCCOC(=O)c1c(C)oc2ccc(OC(=O)COc3c(F)c(F)c(F)c(F)c3F)cc12 | 5.03%
COC(=O)CSc1ncnc2c1sc1nc(-c3ccco3)c3c(c12)CC(C)(C)OC3 | 4.18%
Cc1cc(C)n(CC2CC(=O)N(c3ccc(C)c(Cl)c3)C2=O)n1 (stereo unspecified) | 0.93%

SMILES | growth inhibition
COc1ccc(Nc2cc(C)nc(-n3nc(C)cc3C)n2)cc1 | 66.2% (active)
COc1ccccc1-n1c(=O)c2c3c(sc2n2c(SC)nnc12)CCC3 | 6.85%
Nc1ncnc2c1ncn2[C@@H]1O[C@H](CO)[C@@H](O)[C@H]1O | 1.29%
COc1cccc(Cn2c(NCC(C)C)nc3c2c(=O)n(C)c(=O)n3C)c1 | 2.01%
O=C(c1cncc(Br)c1)N1CCCc2ccccc21 | 8.54%
N#Cc1nc(COc2ccc(Cl)cc2)oc1N1CCN(Cc2ccccc2)CC1 | 21.8%
CSc1ccc2c(c1)N(CCC1CCCCN1C)c1ccccc1S2 (stereo unspecified) | 93.4% (active)
COc1ccccc1C(=O)NC(=Nc1nc2ccccc2o1)NC(=O)c1ccccc1OC | 67.3% (active)
c1ccc2c(N3CCCCC3)nc(N3CCCCC3)nc2c1 | 25.8%
O=c1c(C=NCCCn2ccnc2)c(-c2ccccc2)[nH]n1-c1nc2ccccc2s1 | 17%
Oc1c(C=Nc2cccnc2)sc2ccccc12 | 9.67%
COC(=O)Nc1nc2ccc(Sc3ccccc3)cc2[nH]1 | 81.7% (active)
CC(C(=O)N1CCCCC1)N1C(=O)c2ccccc2C1=O (stereo unspecified) | -14.3%
Cc1ccc(CNC(=O)c2cc3c(=O)n4ccccc4nc3n(Cc3ccco3)c2=N)cc1 | 92.5% (active)
Cc1cc(O)ccc1-c1cnc2ccccc2n1 | 13%
O=C(N(c1ccccc1)c1ccccc1)n1ccnc1 | 7.93%
Cc1cccc(OCCN2CSC(=S)N(C)C2)c1 | 51.6% (active)
C/C(=N\O)c1ccc2[nH]ccc2c1 | 9.01%
c1ccc(CSc2nnc(SCc3ccccn3)s2)nc1 | -7.61%
N#CC(C#N)C(c1ccsc1)c1c(-c2ccccc2)[nH][nH]c1=O (stereo unspecified) | 7.27%
O=C(Cc1ccc(Cl)cc1)Nc1cccc(-c2nnc(-c3ccco3)o2)c1 | 20.9%
CCN(CC)c1ccc(-c2nn3c(-c4cccnc4)nnc3s2)cc1 | 80.9% (active)
O=c1cc(O)nc2n1CCCS2 | 2.49%
CCC1CCCCN1c1nc(-c2ccncc2)nc2ccccc12 (stereo unspecified) | 74.9% (active)
